The sample as a whole holds a higher share of hits than the screen did.
DUX4 inh – DUX4-mediated transcription inhibition; 293T-iDUX4 ZSCAN4-Gaussia luciferase reporter, 24 h; active compounds read low; activity change, negative = inhibition, % (no concentration beside the values); 37,000 compounds, 0.8% hits;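 active means mean inhibition of at least 10% in the main channel, exceeding the control channel by a set limit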;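 further: 0% = median of neutral control wells and -100% = median of positive control wells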
Numbers without * were called inactive; ! = not confirmed by another sample.

SMILES | DUX4 inh
COc1cccc(C#Cc2ccc3c(c2)[C@@H]2[C@@H](CCN2C(=O)c2ccc(F)cc2)[C@@H](CO)N3)c1 | 6.4
CN1CCCCN2[C@@H](CO)[C@H](c3ccc(C#Cc4ccccc4F)cc3)[C@@H]2C1 | 2.0
COc1ccc(NC(=O)Nc2ccc3c(c2)C(=O)N([C@@H](C)CO)C[C@@H](C)[C@H](CN(C)S(=O)(=O)c2cn(C)cn2)O3)cc1 | 3.2
C[C@H]1CN([C@@H](C)CO)C(=O)c2c(c3ccccc3n2C)-c2ccccc2CO[C@@H]1CN(C)S(=O)(=O)c1ccc([N+](=O)[O-])cc1 | -4.9
O=S(=O)(c1cccs1)N1CCCCN2[C@@H](CO)[C@H](c3ccc(Br)cc3)[C@@H]2C1 | -14.0*
Cc1ccccc1-c1ccc([C@H]2[C@@H](CO)N3CCCCN(C(=O)CN4CCOCC4)C[C@@H]23)cc1 | 11.2
CCCN1[C@@H]2c3ccc(-c4ccccc4)c(=O)n3C[C@@H]2[C@@H](CO)[C@@H]1C(=O)N1CCCCC1 | 2.2
CC(C)C#Cc1ccc([C@@H]2[C@@H](CO)N3CCCCN(C(=O)c4ccc(F)cc4)C[C@H]23)cc1 | 0.1
OC[C@@H]1[C@@H](c2ccc(C#Cc3ccccc3F)cc2)[C@@H]2CN(CC3CCOCC3)CCCCN12 | -28.1*
COc1ccc(NC(=O)N2CCCCN3[C@H](CO)[C@@H](c4ccc(C#CCC(C)C)cc4)[C@@H]3C2)cc1 | -17.3*
C[C@@H]1CCCCO[C@@H](CN(C)S(=O)(=O)c2ccc(Cl)cc2)[C@H](C)CN([C@H](C)CO)C(=O)c2cc(NS(=O)(=O)c3cn(C)cn3)ccc2O1 | 2.4
COc1cccc(CN2[C@@H]3CNC[C@H]2C3c2ccc(-c3ccc(C#N)cc3)cc2)c1 (stereo partly drawn) | 3.8
CCCC#Cc1ccc([C@@H]2[C@H](CO)N3C(=O)CN(C(=O)c4cccc(F)c4)C[C@@H]23)cc1 | 1.7
C[C@H]1CN([C@@H](C)CO)C(=O)c2c(c3ccccc3n2C)-c2ccccc2CO[C@H]1CN(C)S(=O)(=O)CC(F)(F)F | -9.9
COc1cccc(CN2C[C@@H]3N[C@H](C2)C3c2ccc(-c3ccncc3)cc2)c1 (stereo partly drawn) | -25.9*!
COc1ccc2c3c(n(C)c2c1)[C@H](CO)N(C(=O)c1cccnc1)CC31CCN(C)CC1 | -1.9
O=C(c1cccc(F)c1)N1CCCCN2[C@H](C1)[C@H](c1ccc(/C=C/c3ccccc3)cc1)[C@@H]2CO | -9.3
CNC[C@H]1Oc2ccc(NC(=O)Cn3cnnn3)cc2C(=O)N([C@H](C)CO)C[C@H]1C | -4.9
COc1ccc(CN2CC3(CN(C(C)=O)C3)c3c(n(C)c4cc(OC)ccc34)[C@@H]2CO)cc1 | 4.0
COc1ccc(CNC(=O)C[C@@H]2CC[C@H](NC(=O)CN(C)C)[C@@H](CO)O2)cc1 | 2.7
CCNC(=O)C[C@H]1CC[C@@H]2[C@H](COC[C@H](O)CN2C(=O)c2cccnc2)O1 | 12.2
C[C@@H]1CN([C@H](C)CO)C(=O)c2c(c3ccccc3n2C)-c2ccccc2CO[C@H]1CN(C)Cc1ccc(C(=O)O)cc1 | 5.6
COc1ccc2c3c(n(C)c2c1)[C@@H](CO)N(C)CC31CCN(CC2CC2)CC1 | 9.3
CN(C)CC(=O)N1CC2(C1)[C@H](c1ccccc1)[C@@H](CO)N2S(C)(=O)=O | 11.0
C[C@@H]1CN([C@H](C)CO)C(=O)CCCn2cc(nn2)CO[C@H]1CN(C)Cc1ccccc1C(F)(F)F | -4.2
SMILES | DUX4 inh
COc1ccc2c3c([nH]c2c1)[C@H](CO)N(CC1CC1)CC31CN(C(=O)c2ccccc2)C1 | -24.1*
COc1cccc(S(=O)(=O)N2CCCCN3[C@H](C2)[C@H](c2ccc(-c4cccnc4)cc2)[C@@H]3CO)c1 | -35.2*
C[C@@H]1CN([C@H](C)CO)C(=O)c2ccccc2-c2ccccc2CO[C@@H]1CN(C)S(=O)(=O)c1cccc(F)c1 | 0.6
COc1ccccc1C#Cc1ccc([C@@H]2[C@H]3CN(CCC(F)(F)F)CCCCN3[C@H]2CO)cc1 | -29.7*
CN(C)C(=O)c1ccc(-c2ccc([C@H]3[C@H]4CN(CCC(F)(F)F)CCCCN4[C@H]3CO)cc2)cc1 | 8.3
C[C@@H](NC(=O)[C@H]1[C@H](CO)[C@H]2Cn3c(cccc3=O)[C@H]2N1Cc1cccnc1)c1ccccc1 | 3.0
C[C@H]1CN([C@@H](C)CO)C(=O)CCCn2cc(nn2)CO[C@@H]1CN(C)C(=O)OCc1ccccc1 | 5.2
COc1ccc2c3c([nH]c2c1)[C@H](CO)N(C(=O)c1ccccc1)CC31CN(C(=O)CC2CC2)C1 | 9.8
COc1cccc(S(=O)(=O)N2[C@@H]3CNC[C@H]2C3c2ccc(-c3ccccc3F)cc2)c1 (stereo partly drawn) | 3.4
C[C@H]1CN([C@@H](C)CO)C(=O)c2c(c3ccccc3n2C)-c2ccccc2CO[C@H]1CN(C)S(C)(=O)=O | 1.7
O=C(CN1CCOCC1)N1CCCCN2[C@H](CO)[C@@H](c3ccc(C#Cc4ccccc4F)cc3)[C@H]2C1 | -7.2
Cc1cccc(S(=O)(=O)N2CC[C@@H]3[C@H]2c2cc(-c4ccccc4F)ccc2N[C@@H]3CO)c1 | 9.8
O=C1CNC[C@@H]2[C@H](c3ccc(C#CC4CCCCC4)cc3)[C@@H](CO)N12 | 1.5
Cc1ccccc1S(=O)(=O)N1CCCCN2[C@H](CO)[C@@H](c3ccc(-c4cccc(F)c4)cc3)[C@@H]2C1 | -19.6*
COc1ccccc1CN1CC[C@@H]2[C@@H](CO)Nc3ccc(-c4cccc(F)c4)cc3[C@@H]21 | -23.5*
O=C(C1CC1)N1CCCCN2[C@H](CO)[C@@H](c3ccc(-c4cccc(F)c4)cc3)[C@@H]2C1 | -23.2*
CN1CCCCN2[C@H](C1)[C@@H](c1ccc(C#Cc3ccccc3F)cc1)[C@@H]2CO | -10.0
Cc1ccccc1S(=O)(=O)N1[C@H](C#N)[C@H](c2ccc(-c3ccccc3)cc2)[C@H]1CO | -0.2
O=S(=O)(c1ccccc1)N1CCCCN2[C@H](CO)[C@@H](c3ccc(C#CC4CCCC4)cc3)[C@@H]2C1 | 7.3
COc1ccc2c3c(n(C)c2c1)[C@H](CO)N(CC1CC1)CC31CN(C(=O)Nc2ccc(F)cc2F)C1 | -5.3
OC[C@@H]1[C@@H](c2ccc(C#Cc3ccccc3F)cc2)[C@@H]2CN(Cc3cncnc3)CCCCN12 | -4.3
O=C([C@H]1[C@H](CO)[C@H]2Cn3c(ccc(-c4ccc(F)cc4)c3=O)[C@@H]1N2)N1CCCCC1 | 5.7
CCC(=O)N1CCCCN2[C@@H](CO)[C@H](c3ccc(/C=C/c4ccccc4)cc3)[C@@H]2C1 | -16.2*
O=C(NC1CCCC1)N1CC2(C1)[C@H](c1ccccc1)[C@H](CO)N2CC1CC1 | -3.3
OC[C@H]1[C@@H](c2ccc(C#Cc3ccccc3F)cc2)[C@@H]2CN(Cc3cncnc3)CCCCN12 | 1.5
SMILES | DUX4 inh
COc1ccc2c3c(n(C)c2c1)[C@@H](CO)N(S(C)(=O)=O)CC31CCN(C(=O)C2CCCC2)CC1 | 14.5
COc1ccc2c3c(n(C)c2c1)[C@@H](CO)N(C(=O)c1ccccc1)CC31CCN(CC2CC2)CC1 | -2.2
Cc1ccccc1S(=O)(=O)N1C[C@@H]2N[C@H](C1)C2c1ccc(-c2ccc(C#N)cc2)cc1 (stereo partly drawn) | -68.8*!
COc1ccc2c3c(n(C)c2c1)[C@H](CO)N(CC1CC1)CC31CN(Cc2ccc(F)cc2)C1 | -3.5
O=C(c1ccncc1)N1CC2(C1)[C@H](c1ccccc1)[C@H](CO)N2CC1CCCC1 | -5.3
CCCNC(=O)N1CC2(C1)CN(Cc1ccccc1)[C@H](CO)c1[nH]c3cc(OC)ccc3c12 | -8.4
COc1ccc2c3c(n(C)c2c1)[C@@H](CO)N(C(=O)c1ccc(F)cc1)CC31CN(C(C)=O)C1 | 17.1
OC[C@H]1Nc2ccc(-c3ccc(F)cc3)cc2[C@@H]2[C@H]1CCN2Cc1ccc(F)cc1 | -4.3
COc1ccc(C#Cc2ccc([C@H]3[C@H]4CN(Cc5ccccc5F)CCCCN4[C@H]3CO)cc2)cc1 | -21.4*
